High-throughput results deposited in PubChem by National Center for Advancing Translational Sciences (NCATS).
An excerpt weighted towards active compounds, which were near 19% of everything screened.
HT1080 IDH1KD tx: HT-1080 IDH1 knockdown cell toxicity (counter line); AID 686971; Potency, µM (highest dose often 46.1 µM), inactives show at the top dose activity, negative = toxicity, actives largely listed as cytotoxic; HT-1080 IDH1 knockdown viability, ATP luminescence, 48 h; 360,000 tested, 2% active;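 further: potency means the concentration at half of the fitted maximal effect; 0% = DMSO wells and -100% = cell-free medium wells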
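Knockdown cells (IDH1KD HT-1080) received compounds 2 h after plating at 750 cells/well and were kept 48 h at 37 °C in 5% FBS RPMI. A CellTiter-Glo luminescence read gave % activity for curve fitting.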
DT40 TDP1 CPT: growth inhibition of DT40 Tdp1-/-;hTDP1 cells with camptothecin (screen for TDP1 inhibitors); 420,000 tested, 12% active; AID 686979; Potency, µM (top dose mostly 46.2 µM), without a hit: at the top dose activity change, negative = growth inhibition, most hits filed as inhibitors; chicken DT40 Tdp1-/-;hTDP1 cells + 20 nM CPT, ATP luminescence, 48 h; further: potency means the concentration at half of the fitted maximal effect; nearly all actives have a fitted effect of over 55% in size
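Cell growth measured by CellTiter-Glo luminescence after a minimum 48 h, 37 C compound exposure with 20 nM CPT in Tdp1-knockout DT40 cells stably expressing hTDP1, seeded 400/well; qHTS titration format.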
HT1080NT lethal: kills 2HG-producing HT-1080-NT fibrosarcoma cells. HT-1080-NT fibrosarcoma viability, CellTiter-Glo ATP luminescence, 48 h. Potency, µM (top dose mostly 46.1 µM), for inactives: top-dose activity, negative = less viability, hits mostly cytotoxic. 360,000 tested, 1.6% active;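 further: NT is the 2HG producing partner of a matched IDH1 knockdown line; potency means the concentration at half of the fitted maximal effect; 0% = DMSO-treated cells and -100% = media-only wells without cells; nearly all actives have a fitted effect of over 55% in size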
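Compounds were tested in concentration-response format on HT-1080-NT cells for 48 hours at 37 degrees C. Cell viability came from CellTiter-Glo luminescence; curves were classified by r2, response magnitude and activity.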
DT40 TDP1 no CPT: qHTS for Inhibitors of human tyrosyl-DNA phosphodiesterase 1 (TDP1): qHTS in cells in absence of CPT. DT40 Tdp1-/- hTDP1 cells, no CPT, ATP luminescence, 48 h. Potency, µM (highest dose often 46.2 µM), without a hit: top-dose activity change, negative = growth inhibition, actives largely listed as inhibitors. 420,000 tested, 15% active. AID 686978, 2013; further: potency means the concentration at half of the fitted maximal effect; nearly all actives have a fitted effect of over 55% in size
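DT40 Tdp1-/-;hTDP1 cells, no CPT (DMSO vehicle only), 400 cells/well; compounds pin-transferred; ≥48 hr, 37 °C; CellTiter-Glo 30 min RT dark, luminescence read.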
IL-1B inflam inh: blocks inflammasome-driven IL-1 beta release | THP-1 LPS/ATP IL-1B secretion, AlphaLISA, 16 h; hits give low values | activity change, % at 57.5 µM | 360,000 tested, 4.7% active | AID 743279; in the data active means activity change below about -50%; inconclusive means mostly about -30% to -49%
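THP-1 cells pretreated 1 hr with compounds (up to 57.5 uM final), then stimulated with LPS (250 ng/mL final) plus ATP (1.25 mM final); secreted IL-1B measured by AlphaLISA after 16 hr, decreased signal indicating inhibition.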
Starred values were filed as active, the others as inactive; ? = inconclusive; · = not tested or not shown; [ ] = another dose, or the depositor's remark. Unless noted, the call rests on the fitted dose curve; in most records, active means well fitted curve in the direction sought with a large enough effect; inconclusive means small, poorly fitted or top-dose-only effect, or another doubt; inactive means no such curve, though single readings can be large; an effect the other way counts as inactive or inconclusive. Unless noted, on the % scale 0 is the no-effect control and ±100 the full control effect.

SMILES	HT1080 IDH1KD tx	DT40 TDP1 CPT	HT1080NT lethal	DT40 TDP1 no CPT	IL-1B inflam inh
O=C(NCCCn1ccnc1)c1ccc(S(=O)(=O)N2CCCCCC2)cc1	-4%	?	0%	?	-14
Cc1cc(F)ccc1C(O)c1ncc(-c2cccc3ccccc23)[nH]1 (stereo unspecified)	?	?	?	?	15
Cc1ccccc1N1CCN(C2CCCN(C(=O)c3ccccn3)C2)CC1 (stereo unspecified)	-8%	-59%	-13%	26µM*	-5
COc1ccc(C)cc1S(=O)(=O)N(CC(=O)Nc1cccc([N+](=O)[O-])c1)c1ccccc1	-9%	15µM*	-5%	21µM*	-5
CC(C)C(NC(=O)c1c(F)cccc1F)C(=O)NCCc1ccc(S(N)(=O)=O)cc1 (stereo unspecified)	16%	3%	12%	10%	18
Cc1ccc(OCCn2cc(C(=O)c3cccs3)c3ccccc32)cc1	·	18µM*	·	13µM*	·
CCOC(=O)c1c(CSC(=N)N)n(C)c2cc(Br)c(OC(C)=O)cc12	?	16µM*	?	16µM*	-102*
O=C(N/N=C\c1cccnc1)c1ccccc1O	22%	9%	19%	-5%	-17
O=C(N[C@@H](Cc1ccccc1)C(=O)OCc1ccccc1)c1nc[nH]c1C(=O)NCc1ccccc1	-14%	18µM*	?	?	10
CCn1c(C)c(C)c2cc(C(=O)N3CCN(c4ccccc4)CC3)ccc21	-10%	18µM*	0%	?	7
O=C(CN1CCOCC1)NNc1c2ccccc2nc2ccccc12	1%	9%	7%	-29%	-1
CCOC(=O)c1c(C)oc2nc(C)nc(NCCCN3CCN(c4cc(C)ccc4C)CC3)c12	·	?	·	-3%	·
O=C(NNC(=O)c1cc(-c2cccnc2)nc2ccccc12)Nc1ccc(Cl)cc1	?	?	?	?	-96*
COc1ccc(C(=O)Nc2ccc(C(=O)N3CCCC3)cc2)cc1[N+](=O)[O-]	-4%	13%	0%	4%	?
Cc1ccccc1C(=O)Nc1cccc(-c2nc3cccnc3s2)c1	·	?	·	18µM*	·
O=C(c1ccc(Oc2ccc(C(F)(F)F)cn2)cc1)N1CCN(c2ccccc2)CC1	-26%	-9%	-14%	29µM*	-10
Cn1c(=O)c2c(nc(SCC(=O)NCC3CCCO3)n2Cc2ccc(F)cc2)n(C)c1=O (stereo unspecified)	0%	7%	6%	-20%	19
COCCn1c(-c2ccc(Cl)cc2)cnc1SCC(=O)NCCc1ccc(OC)c(OC)c1	-16%	21µM*	0%	?	?
Cc1coc2c1C(=O)C(=O)c1c-2ccc2c1CCCC2(C)C	-17%	0.82µM*	-17%	1.3µM*	31
CCOc1ccc(NS(=O)(=O)c2ccc3[nH]c4c(c3c2)CCCCC4)cc1	·	23µM*	·	18µM*	·
Cc1ccc(-c2csc3ncnc(N4CCN(C)CC4)c23)cc1C	-5%	?	-5%	12µM*	-15
COc1ccc(CC(=O)Nc2sc3c(c2C(N)=O)CCCC3)cc1OC	0%	?	-8%	18µM*	-2
CC(C)c1c(C(=O)NCC(C)(C)N2CCOCC2)cnn1-c1nccc(-c2ccccc2F)n1	·	-14%[9.04 µM]	·	?	·
